Source: PubChem BioAssay
SW480 rereplic: inducers of DNA re-replication in SW480 colon cancer cells. SW480 DNA re-replication, Hoechst DNA content imaging, 48 h. hit rate 1.8% among 340,000. Potency, µM (top dose mostly 46.1 µM), for inactives: top-dose re-replication activation, usual class: activators. AID 624297; further: % of control where 0% means no effect; nearly all actives have a fitted effect of over 55% in size
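First, 250 cells per well were seeded. Next, compound or vehicle (23 nL) was pinned in, plates sat 48 hr at 37 C. Finally Hoechst was added for 40 min before fluorescence scanning.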
HT1080 IDH1KD tx: HT-1080 IDH1 knockdown cell toxicity (counter line); Potency, µM (doses to about 46.1 µM), without a hit: top-dose activity, negative = toxicity, usual class: cytotoxic; AID 686971; hit rate 2% among 360,000; HT-1080 IDH1 knockdown viability, ATP luminescence, 48 h;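 further: 0% = DMSO wells and -100% = cell-free medium wells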
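HT-1080-IDH1KD cells (IDH1 knocked down), 750/well in RPMI with 5% FBS, treated with compound 48 h at 37 degrees C. Viability by CellTiter-Glo luminescence, normalised to DMSO and no-cell wells; concentration-response curves classed.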
KB-3-1 cytotox: KB-3-1 parental cell cytotoxicity; KB-3-1 viability, CellTiter-Glo ATP luminescence, 72 h; Potency, µM (highest dose often 46.1 µM), most hits filed as cytotoxic; hit rate 1.4% among 400,000; AID 1347075; further: on the % scale 0 is the no-effect control and ±100 the full control effect; nearly all actives have a fitted effect of over 60% in size
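Cytotoxicity in the drug-sensitive parental line KB-3-1 was scored as loss of CellTiter-Glo luminescence following 72 h incubation with compound. Values come from curve fitting of normalized concentration-response data.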
KB-V1 cytotox: KB-V1 MDR subline cytotoxicity | KB-V1 MDR cells viability, CellTiter-Glo, 72 h | Potency, µM (doses to about 46.1 µM), actives largely listed as cytotoxic | hit rate 3.4% among 400,000 | AID 1347076; further: on the % scale 0 is the no-effect control and ±100 the full control effect; nearly all actives have a fitted effect of over 60% in size
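KB-V1 MDR subline cells in DMEM (phenol-red free, 10% FBS) exposed to compounds in qHTS concentration series for 72 h at 37 degrees C. Viability read by CellTiter-Glo luminescence; concentration-effect curves fitted after normalization and correction.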
HT1080-NT tox: kills 2HG-producing HT-1080-NT fibrosarcoma cells; HT-1080-NT fibrosarcoma viability, CellTiter-Glo ATP luminescence, 48 h; Potency, µM (highest dose often 46.1 µM), for the others: at the highest dose activity, negative = less viability, usual class: cytotoxic; hit rate 1.6% among 360,000;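 further: NT is the 2HG producing partner of a matched IDH1 knockdown line; 0% = DMSO-treated cells and -100% = media-only wells without cells; nearly all actives have a fitted effect of over 55% in size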
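HT-1080-NT fibrosarcoma cells (2HG-overproducing), 750 cells/well in RPMI with 5% FBS, dosed after 2 h and incubated 48 h at 37C. CellTiter-Glo luminescence normalized to DMSO and no-cell wells; concentration-response curves fitted and classed.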
MCF10A rerep: induces DNA re-replication in MCF 10a normal breast cells; MCF 10A DNA re-replication, Hoechst nuclear intensity, 48 h; Potency, µM (doses to about 46.1 µM), without a hit: top-dose activity, positive = re-replication, usual class: activators; hit rate 2.9% among 350,000; further: % of control where 0% means no effect; nearly all actives have a fitted effect of over 50% in size
The depositor's hits bear a star; i = inactive; ? = inconclusive; nt = no result given; [ ] = remark or other dose. Shown are actives, neighbours in structure and some others; about 7.9% of the full set was active somewhere. The call rests on the fitted dose curve; in most records, active means well fitted curve in the direction sought with a large enough effect; inconclusive means small, poorly fitted or top-dose-only effect, or another doubt; inactive means no such curve, though single readings can be large; an effect the other way counts as inactive or inconclusive. Potency means the concentration at half of the fitted maximal effect.

SMILES	SW480 rereplic	HT1080 IDH1KD tx	KB-3-1 cytotox	KB-V1 cytotox	HT1080-NT tox	MCF10A rerep
Cc1cccc(Cl)c1NC(=O)N1CCCN(c2nc3ccc(Cl)cc3s2)CC1	1%	-23%	?	?	?	11%
CCCN1C/C(=C/c2ccc3c(c2)OCO3)C(=O)/C(=C/c2ccc3c(c2)OCO3)C1	4.6µM*	?	23µM*	?	?	?
OC(COc1ccc(OCC(O)CN2CCCCC2)cc1)CN1CCCCC1 (stereo not given)	20%	-17%	?	i	-15%	5%
O=C(Nc1ccc(S(=O)(=O)N2CCOCC2)cc1)c1cc([N+](=O)[O-])ccc1Cl	16%	?	?	i	?	5%
O=C(NNc1c2ccccc2nc2ccccc12)c1ccccc1O	-12%	?	i	21µM*	?	7%
Cc1ccc(NC(=O)C(=O)NCC(c2ccc3c(c2)OCO3)N2CCOCC2)c(C)c1 (stereo not given)	nt	nt	i	i	nt	nt
CCN(C(=O)C1CCN(S(=O)(=O)c2cc(Br)cc3c2N(C(C)=O)CC3)CC1)c1cccc(C)c1	nt	nt	i	i	nt	nt
CCCCCC(=O)N1C[C@H](n2cc(-c3ccc(F)cc3)nn2)[C@@H](O)C[C@@H]1c1ccc(OC)cc1	nt	2%	i	i	6%	nt
Cc1cc(/C=C2\SC(=S)N(Cc3ccco3)C2=O)c(C)n1-c1ccccc1	-2%	14%	i	i	8%	5.8µM*
COc1ccc2c(c1)nc(SCC(=O)c1ccc(Br)s1)n2C	?	-23%	i	?	-6%	15µM*
Cc1nc2ccc(NS(=O)(=O)c3ccc(F)cc3F)cc2s1	0%	0%	?	4.1µM*	6%	4%
CC(=O)c1cc(C(=O)Nc2cc(C)cc(C)c2)c2ccccn12	nt	nt	i	i	nt	nt
Cn1c(=O)oc2cc(S(=O)(=O)N3CCCC(C(=O)N4CCN(c5cccc(Cl)c5)CC4)C3)ccc21 (stereo not given)	nt	nt	21µM*	i	nt	nt
Cc1ccc(C(=O)N(C)CC(=O)Nc2ccc(Cl)c(C(F)(F)F)c2)cc1S(=O)(=O)N1CCCCC1	?	?	?	?	?	21µM*
C[C@@H]1CN([C@H](C)CO)S(=O)(=O)c2ccc(-c3ccc(C(=O)N(C)C)cc3)cc2O[C@H]1CN(C)C(=O)Cc1ccccn1	nt	10%	i	i	20%	nt
O=C(N/N=C/c1cc(Br)c(Br)o1)c1ccc2c(c1)OCCO2	0%	?	i	?	-24%	13µM*
N#Cc1c(NC(=O)/C=C/c2ccco2)sc2c1CCCC2	?	?	0.41µM*	1µM*	0.58µM*	?
O=C(CBr)N1CCc2ccccc2C(c2ccccc2)C1 (stereo not given)	-54%	21µM*	i	i	26µM*	0%
Cc1ccc(N(CC(O)Cn2nc(C)cc2C)S(=O)(=O)c2ccc3ccccc3c2)cc1 (stereo not given)	7%	-2%	i	5.8µM*	-9%	4%
CC(C)(C)c1ccc(C(=O)N2CCC2(C)C(=O)Nc2ccc3[nH]ncc3c2)cc1 (stereo not given)	nt	?	i	i	-8%	nt
CCCS(=O)(=O)NC(=O)C1(C)CCN(C(=O)c2ccccc2F)C1 (stereo not given)	nt	0%	i	i	17%	nt
Cc1ccc(/C(C#N)=C\c2ccc(N3CCOCC3)o2)cc1	-1%	2µM*	i	i	4.5µM*	-4%
CCOc1cc(C(=O)Nc2cc(C)ccc2OC)ccc1OCC(=O)N1CCCCC1	-147%	-1%	i	7.3µM*	8%	-35%
OCCN1CCN(CC/C=C2/c3ccccc3Sc3ccc(C(F)(F)F)cc32)CC1	?	21µM*	i	i	21µM*	?
Cc1ccc(S(=O)(=O)CC(=O)Nc2nc(-c3ccccc3)cs2)cc1	16%	-24%	i	18µM*	-25%	-11%
SMILES	SW480 rereplic	HT1080 IDH1KD tx	KB-3-1 cytotox	KB-V1 cytotox	HT1080-NT tox	MCF10A rerep
COc1ccccc1NC(=O)c1c(Nc2ccccc2F)sc(C(=O)Nc2cccc(Cl)c2)c1N	-1%	?	i	i	15µM*	?
CCOC(=O)N1CCN(CCC(=O)Nc2ccc(Br)c(C)c2)CC1	-7%	-9%	?	18µM*	-5%	17%
COc1ccc(N(C(C)C(=O)N/N=C/c2ccc(OCC(C)C)cc2)S(C)(=O)=O)cc1 (stereo not given)	4.1µM*	11%	i	?	6%	19%
Cc1ccc(-n2c(SCC(N)=O)nc3c(c2=O)C2(CCCC2)Cc2ccccc2-3)cc1	0%	-4%	?	10µM*	-6%	?
Cc1ccc2nc(COc3cccc(NC(=O)COc4ccc(F)cc4)c3)cc(=O)n2c1	nt	nt	i	i	nt	nt
O=C(Nc1ccc2nc(-c3ccco3)c(-c3ccco3)nc2c1)N1CCCCCC1	?	?	i	?	-29%	18µM*
CCCCCNc1ncnc2c(C)[nH]nc12	nt	-20%	i	i	-7%	nt
CCCn1nc(NC(=O)c2cccs2)c2cc3cc(OC)ccc3nc21	15µM*	-1%	i	?	0%	?
O=S(=O)(Nc1ccc(N2CCOCC2)cc1)c1ccccc1	1%	5%	i	i	2%	-1%
Cc1cn([C@H]2C[C@H](O)[C@@H](CCC(=O)NCc3cccc4ccccc34)O2)c(=O)[nH]c1=O	nt	14%	i	i	11%	nt
CC(C)c1ccccc1NC(=S)NCCCn1ccnc1	-52%	10%	i	i	8%	0.73µM*
CCOC(=O)C1=CCN(S(=O)(=O)c2ccc(F)cc2)C1c1cccc(Cl)c1 (stereo not given)	nt	-15%	?	8.2µM*	-10%	nt
N#Cc1nc(-c2ccc(F)cc2)oc1NCCN1CCOCC1	-16%	-7%	i	?	-2%	12%
Cc1ccccc1CN1c2ccccc2-c2nc(SCC(=O)NCCc3ccccc3)ncc2S1(=O)=O	nt	nt	i	i	nt	nt
Cc1ccc(NC(=O)c2cc([N+](=O)[O-])ccc2NCc2cccnc2)cc1Cl	11%	?	i	i	?	6%
CCN1CCOC(CC(=O)Nc2cccc([N+](=O)[O-])c2)C1=O (stereo not given)	109%	2%	i	i	11%	21µM*
Cc1cccc(OCC(=O)NCC(=O)N/N=C/c2ccc(O)cc2O)c1	?	18µM*	i	?	-19%	?
COc1ccc(CCNC(=O)c2cnn(-c3ccc(F)cc3)c2C2CCN(C(=O)OC(C)(C)C)CC2)c(OC)c1	nt	nt	i	?	nt	nt
CCOC(=O)C1=C(C)NC(=O)NC1c1ccc(NC(C)=O)cc1 (stereo not given)	4%	-4%[9.24 µM]	i	i	-9%	0%
COc1ccc(OC)c(/C=C2\N=C(c3ccccc3)OC2=O)c1	-2%	4%	i	i	2%	-11%
CC(C)COc1ccc(-c2nnc(-c3ccco3)o2)cc1	?	-3%	i	i	0%	-178%[0.0737 µM]
